Data from PubChem BioAssay (Tox21).
Inconclusive results are not listed. Calls of active or inactive are those of the source. Unless noted, the call rests on the fitted dose curve; in most records, active means well fitted curve in the direction sought with a large enough effect in the repeat runs; inconclusive means weak or mixed curves; inactive means no such curve, though single readings can be large; an effect the other way counts as inactive or inconclusive.

Experiments:
[1] = qHTS assay to identify small molecule agonists of the NFkB signaling pathway - cell viability counter screen (AID 1159515; calls by dose curve; further: series mostly up to about 61 µM; on the % scale 0 is the no-effect control and ±100 the full control effect; nearly all actives have a fitted effect of over 55% in size)
Procedure, shortened: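 Parallel cytotoxicity counter screen in ME-180 cells carrying an NFkB-response-element beta-lactamase reporter, 2,000 cells/well. Compound exposure lasted 5 hr at 37 C, 5% CO2. Cell viability was quantified by CellTiter-Glo luminescence.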

[2] = qHTS assay to identify small molecule agonists of the endoplasmic reticulum stress response signaling pathway (AID 1159516; active means well fitted activation curve with a large enough effect in the signal ratio in the repeat runs, not every such curve was filed as active; the % refers to the signal ratio; further: on the % scale 0 is the no-effect control and ±100 the full control effect)
Procedure, shortened: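 Using a HeLa line with an ESRE-driven beta-lactamase gene, agonist activity was measured by FRET substrate fluorescence (460 and 530 nm emission) after cells were treated with compounds for 5 hr at 37 C and 5% CO2.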

[3] = qHTS assay to identify small molecule agonists of the endoplasmic reticulum stress response signaling pathway - cell viability counter screen (AID 1159517; calls by dose curve;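 further: HeLa cells carrying an ER stress response element beta-lactamase reporter; series mostly up to about 61 µM; on the % scale 0 is the no-effect control and ±100 the full control effect; nearly all actives have a fitted effect of over 50% in size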)
Procedure, shortened: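 ESRE-bla HeLa cells (1,500/well) were plated overnight at 37 C and exposed to compounds for 5 hr. After the 2 hr beta-lactamase substrate read, CellTiter-Glo went into the same wells, and luminescence was read after 30 min at room temperature.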

[4] = qHTS assay to identify small molecule antagonists of the retinoid-related orphan receptor gamma (ROR-gamma) signaling pathway - cell viability counter screen (AID 1159520); further: on the % scale 0 is the no-effect control and ±100 the full control effect; nearly all actives have a fitted effect of over 50% in size
Procedure, shortened: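 Cytotoxicity was read from cellular ATP (CellTiter-Glo luminescence) after 16 hr at 37 C with 1 uM doxycycline induction. The inducer was added 2 hr after compound transfer to Tet-on ROR gamma CHO cells.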

[5] = biological target: Nuclear receptor ROR-gamma (Homo sapiens) (UniProt P51449); assay: qHTS assay to identify small molecule antagonists of the retinoid-related orphan receptor gamma (ROR-gamma) signaling pathway (AID 1159521;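 further: CHO cells with doxycycline inducible ROR-gamma driving an RORE luciferase reporter; top concentration of the series differs between compounds; on the % scale 0 is the no-effect control and ±100 the full control effect; nearly all actives have a fitted effect of over 50% in size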)
Procedure, shortened: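 Decreased RORE-driven luciferase luminescence indicates antagonism. Tet-on RORγ CHO cells received compound, then 1 uM final doxycycline 2 h later; signal read after 16 h incubation.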

[6] = qHTS assay to identify small molecule agonists of the AP-1 signaling pathway - cell viability counter screen (AID 1159525; calls by dose curve; further: nearly all actives have a fitted effect of over 55% in size)
Procedure, shortened: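 Intracellular ATP by Cell Titer Glo luminescence (30 min, RT) in the same ME-180 AP-1-bla wells after the 5 h compound exposure at 37 °C. Normalised to tetra n-octyl ammonium bromide and DMSO controls.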

[7] = qHTS assay to identify small molecule agonists of the AP-1 signaling pathway (AID 1159526; calls by dose curve; further: on the % scale 0 is the no-effect control and ±100 the full control effect)
[8] = biological target: Retinoic acid receptor RXR-alpha (Homo sapiens) (UniProt P19793); assay: qHTS assay to identify small molecule agonists of the RXR signaling pathway (AID 1159527; calls by dose curve; further: on the % scale 0 is the no-effect control and ±100 the full control effect; nearly all actives have a fitted effect of over 35% in size)
Sequence of Retinoic acid receptor RXR-alpha (Homo sapiens) (P19793 whole entry, looked up): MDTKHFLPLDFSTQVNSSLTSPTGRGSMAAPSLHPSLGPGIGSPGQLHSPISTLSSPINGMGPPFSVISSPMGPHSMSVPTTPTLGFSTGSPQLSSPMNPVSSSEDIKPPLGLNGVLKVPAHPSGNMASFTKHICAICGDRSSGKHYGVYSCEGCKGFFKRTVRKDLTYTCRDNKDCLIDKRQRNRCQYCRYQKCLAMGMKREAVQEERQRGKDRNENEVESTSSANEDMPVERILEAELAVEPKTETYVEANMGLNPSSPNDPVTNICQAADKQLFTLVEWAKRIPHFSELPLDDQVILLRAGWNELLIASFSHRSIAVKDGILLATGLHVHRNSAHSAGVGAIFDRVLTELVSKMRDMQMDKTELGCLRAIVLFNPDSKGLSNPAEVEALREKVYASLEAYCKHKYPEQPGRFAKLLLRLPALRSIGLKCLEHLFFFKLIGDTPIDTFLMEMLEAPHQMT
Procedure, shortened: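 16 hr incubation of compound-treated RXR-alpha-UAS-bla HEK 293T cells (2% charcoal-stripped FBS, 37 C) preceded a 2 hr room-temperature LiveBLAzer FRET substrate step and blue/green fluorescence measurement.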

[9] = qHTS assay to identify small molecule agonists of the RXR signaling pathway - cell viability counter screen (AID 1159529);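 further: HEK 293T cells carrying an RXR-alpha UAS beta-lactamase reporter; series mostly up to about 77 µM; on the % scale 0 is the no-effect control and ±100 the full control effect; nearly all actives have a fitted effect of over 50% in size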
Procedure, shortened: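 In this parallel viability measure, GeneBLAzer RXR-alpha HEK 293T cells (2% charcoal-stripped FBS) were given a 5 hr preincubation, treated with compounds 16 hr at 37 C, and read by CellTiter-Glo luminescence.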

[10] = qHTS assay to identify small molecule antagonists of the retinoid acid receptor (RAR) signaling pathway - cell viability counter screen (AID 1159551); further: on the % scale 0 is the no-effect control and ±100 the full control effect; nearly all actives have a fitted effect of over 35% in size
Procedure, shortened: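 ATP-based viability, C3RL4 cells, 6 h at 37 C with 1 uM final retinol co-added after compound; luminescence read 30 min post CellTiter-Glo, RT.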

[11] = qHTS assay to identify small molecule antagonists of the retinoic acid receptor (RAR) signaling pathway (AID 1159552)
Procedure, shortened: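 C3RL4 RARE-luc cells, overnight plating; retinol 1 uM final added right after compound; 6 hr 37 C; luciferase read at 30 min RT.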

[12] = qHTS assay to identify small molecule agonists of the retinoic acid receptor (RAR) signaling pathway (AID 1159553); further: on the % scale 0 is the no-effect control and ±100 the full control effect
Procedure, shortened: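 Quantitative high-throughput format: the Tox21 10K library was tested on C3RL4 RARE-luciferase cells for 6 hr at 37 C and 5% CO2, with luminescence measured after a 30 min room-temperature reagent step.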

[13] = qHTS assay to identify small molecule antagonists of the estrogen related receptor (ERR) signaling pathway from Tox21 library - cell viability counter screen (AID 1224834); further: on the % scale 0 is the no-effect control and ±100 the full control effect; nearly all actives have a fitted effect of over 30% in size
Procedure, shortened: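 Compounds in DMSO were pinned onto ERR cells that had been incubated for 6 h, and the plates were held at 37 C for 17.5 h. CellTiter-Fluor reagent was then added and fluorescence was measured after 30 min.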

[14] = biological target: Luciferin 4-monooxygenase (Photinus pyralis) (UniProt P08659); assay: qHTS assay to identify small molecule inhibitors of firefly luciferase (AID 1224835); further: series mostly up to about 120 µM; on the % scale 0 is the no-effect control and ±100 the full control effect; nearly all actives have a fitted effect of over 25% in size
Sequence of Luciferin 4-monooxygenase (Photinus pyralis) (P08659 whole entry, looked up): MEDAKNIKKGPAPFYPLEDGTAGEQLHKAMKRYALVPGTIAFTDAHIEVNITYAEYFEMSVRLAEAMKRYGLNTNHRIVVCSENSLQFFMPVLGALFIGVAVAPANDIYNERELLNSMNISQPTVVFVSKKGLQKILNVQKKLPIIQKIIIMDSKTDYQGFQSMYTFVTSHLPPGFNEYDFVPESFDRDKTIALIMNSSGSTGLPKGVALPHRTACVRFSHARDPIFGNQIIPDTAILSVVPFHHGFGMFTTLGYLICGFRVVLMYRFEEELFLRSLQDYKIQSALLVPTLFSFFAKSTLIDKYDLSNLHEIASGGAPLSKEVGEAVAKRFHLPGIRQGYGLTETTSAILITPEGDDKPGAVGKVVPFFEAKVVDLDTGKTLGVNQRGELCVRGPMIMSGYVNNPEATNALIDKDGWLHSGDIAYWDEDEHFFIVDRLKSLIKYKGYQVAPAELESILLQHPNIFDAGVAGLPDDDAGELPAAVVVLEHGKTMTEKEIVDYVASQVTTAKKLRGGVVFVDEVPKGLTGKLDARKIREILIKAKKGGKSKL
Procedure, shortened: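 Inhibition of purified Photinus luciferase is measured by luminescence. Substrate levels (D-luciferin, ATP) sit at their KM values. Each compound is tested in a concentration series.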

[15] = qHTS assay to identify small molecule agonists of the constitutive androstane receptor (CAR) signaling pathway - cell viability counter screen (AID 1224836); further: series mostly up to about 92 µM; on the % scale 0 is the no-effect control and ±100 the full control effect; nearly all actives have a fitted effect of over 45% in size
Procedure, shortened: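 Using CellTiter-Fluor, viability of HepG2 cells harbouring hCAR and CYP2B6-2.2kb was measured following 23 h incubation with a 15-concentration compound series plus PK11195 (0.75 uM final).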

[16] = qHTS assay to identify small molecule antagonists of the constitutive androstane receptor (CAR) signaling pathway - cell viability counter screen (AID 1224837); further: series mostly up to about 92 µM; on the % scale 0 is the no-effect control and ±100 the full control effect; nearly all actives have a fitted effect of over 45% in size
Procedure, shortened: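 Cells are seeded, rested 4 hr at 37 C/5% CO2, dosed with compound (15-point series) and 50 nM CITCO, incubated a further 23 hr, and then CellTiter-Fluor reagent is added before fluorescence is read. The line is HepG2 with stable hCAR and CYP2B6-2.2kb.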

[17] = biological target: Nuclear receptor subfamily 1 group I member 3 (Homo sapiens) (UniProt Q14994); assay: qHTS assay to identify small molecule agonists of the constitutive androstane receptor (CAR) signaling pathway (AID 1224839);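 further: HepG2 cells stably carrying human CAR and a CYP2B6 luciferase reporter; series mostly up to about 92 µM; on the % scale 0 is the no-effect control and ±100 the full control effect; nearly all actives have a fitted effect of over 15% in size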
Sequence of Nuclear receptor subfamily 1 group I member 3 (Homo sapiens) (Q14994 whole entry, looked up): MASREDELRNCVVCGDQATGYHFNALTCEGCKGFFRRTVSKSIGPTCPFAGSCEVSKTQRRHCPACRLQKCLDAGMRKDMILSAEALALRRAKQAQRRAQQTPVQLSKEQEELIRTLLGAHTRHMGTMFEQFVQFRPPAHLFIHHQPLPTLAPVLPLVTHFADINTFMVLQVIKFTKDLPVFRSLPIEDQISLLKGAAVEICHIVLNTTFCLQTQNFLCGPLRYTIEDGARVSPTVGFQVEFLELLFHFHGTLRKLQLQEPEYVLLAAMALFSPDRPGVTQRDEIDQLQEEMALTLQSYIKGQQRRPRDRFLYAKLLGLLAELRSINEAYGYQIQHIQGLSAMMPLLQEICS
Procedure, shortened: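 Double-stable HepG2 cells (hCAR, CYP2B6-2.2kb) seeded 4 h before compound addition. Exposure 24 h with 0.75 uM PK11195 final. Luciferase detected by ONE-Glo.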

[18] = qHTS assay to identify small molecule antagonists of the estrogen related receptor signaling pathway with the pleiotropic PPARgamma coactivator (PGC) from Tox21 10K library - cell viability counter screen (AID 1224840; active means well fitted cell-killing curve with a large enough effect in the repeat runs, not every such curve was filed as active; further: on the % scale 0 is the no-effect control and ±100 the full control effect; nearly all actives have a fitted effect of over 40% in size)
Procedure, shortened: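 Cell viability is measured by CellTiter-Fluor fluorescence in PGC/ERR cells that receive compounds after a 6-hour attachment period and are then incubated 17.5 hours at 37 C.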

[19] = qHTS assay to identify small molecule antagonists of the vitamin D receptor (VDR) signaling pathway - cell viability counter screen (AID 743225)
Procedure, shortened: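 Parallel cytotoxicity test: VDR-UAS-bla HEK 293T, 3 nM (final) 1-alpha,25-dihydroxyvitamin D3 with test compound, 16 h, 37C. Endpoint is CellTiter-Glo luminescence in the same wells.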

[20] = biological target: Nuclear receptor subfamily 1 group I member 3 (Homo sapiens) (UniProt Q14994); assay: qHTS assay to identify small molecule antagonists of the constitutive androstane receptor (CAR) signaling pathway (AID 1224838);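 further: HepG2 cells stably expressing hCAR with CYP2B6 luciferase reporter stimulated by CITCO; on the % scale 0 is the no-effect control and ±100 the full control effect; nearly all actives have a fitted effect of over 40% in size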
Procedure, shortened: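 Luminescence from a CYP2B6-2.2kb promoter reporter in hCAR-expressing HepG2 cells reflects CAR signaling. Cells received compounds at 15 concentrations and 50 nM CITCO (final), then incubated 24 h at 37 C/5% CO2.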

CCC(C)c1nccnc1OC (stereo unspecified)
inactive: outcome [1] | Potency [2] | outcome [3] | outcome [4] | outcome [5] | outcome [6] | Potency [7] | Potency [8] | Potency [9] | outcome [10] | outcome [11] | Potency [12] | outcome [13] | Potency [14] | outcome [15] | outcome [16] | Potency [17] | outcome [18]

CC(C)(C)OC(=O)c1ccccc1C(=O)O
inactive: outcome [1] | Potency [2] | outcome [3] | outcome [4] | outcome [5] | outcome [6] | Potency [7] | Potency [8] | Potency [9] | outcome [10] | outcome [11] | Potency [12] | outcome [13] | Potency [14] | outcome [15] | outcome [16] | Potency [17] | outcome [18]

CC(C)(O)c1ccc(C(C)(C)O)cc1
inactive: outcome [19] | outcome [1] | Potency [2] | outcome [3] | outcome [4] | outcome [5] | outcome [6] | Potency [7] | Potency [8] | Potency [9] | outcome [10] | outcome [11] | Potency [12] | outcome [13] | Potency [14] | outcome [15] | outcome [16] | Potency [17] | outcome [18]

CCOC(=O)[C@H](CCc1ccccc1)N[C@H]1CS[C@H](c2cccs2)CN(CC(=O)O)C1=O
inactive: outcome [1] | Potency [2] | outcome [3] | outcome [4] | outcome [5] | outcome [6] | Potency [7] | Potency [8] | Potency [9] | outcome [10] | outcome [11] | Potency [12] | outcome [13] | Potency [14] | outcome [15] | outcome [16] | outcome [18]

N#Cc1cc(NC(=O)C(=O)O)c(Cl)c(NC(=O)C(=O)O)c1
inactive: outcome [1] | Potency [2] | outcome [3] | outcome [4] | outcome [5] | outcome [6] | Potency [7] | Potency [8] | Potency [9] | outcome [10] | outcome [11] | Potency [12] | outcome [13] | Potency [14] | outcome [15] | outcome [16] | outcome [18]

C[C@@H]1NC(=O)[C@@H](N)CNC(=O)[C@H](C2CCNC(N)=N2)NC(=O)/C(=C/NC(N)=O)NC(=O)[C@H](CNC(=O)C[C@@H](N)CCCN)NC1=O (stereo partly specified)
inactive: activity, negative = cytotoxic [1] 1.55% [at 0.628 µM] | activation [2] 0.164% [at 0.628 µM] | activity change, negative = cytotoxicity [3] 13.9% [at 0.628 µM] | activity, negative = cytotoxicity [4] 1.69% [at 0.349 µM] | activity change, negative = inhibition [5] 9.3% [at 0.35 µM] | viability change, negative = cytotoxic [6] 0.985% [at 0.29 µM] | activation [7] -1.11% [at 0.29 µM] | activation [8] 5.99% [at 0.29 µM] | activity change, negative = cytotoxicity [9] 9.35% [at 0.29 µM] | activity change, negative = cytotoxicity [10] 5.1% [at 0.349 µM] | activity, negative = inhibition [11] 21% [at 0.349 µM] | activation [12] 0.189% [at 0.756 µM] | viability change, negative = cytotoxic [13] -0.374% [at 0.349 µM] | activity change, negative = inhibition [14] -1.34% [at 0.435 µM] | viability change, negative = cytotoxic [15] -0.0447% [at 0.349 µM] | activity change, negative = cytotoxicity [16] 0.72% [at 0.349 µM] | activation [17] 4.38% [at 0.349 µM] | viability change, negative = cytotoxic [18] 10.7% [at 0.349 µM]

CCO/C=C1\N=C(c2ccccc2)OC1=O
inactive: outcome [19] | outcome [1] | Potency [2] | outcome [3] | outcome [4] | outcome [5] | outcome [6] | Potency [7] | Potency [8] | Potency [9] | outcome [10] | outcome [11] | Potency [12] | outcome [13] | Potency [14] | outcome [15] | outcome [16] | outcome [20] | outcome [18]
